# Source: PubChem BioAssay
# RGS4-Gao reg: modulators of RGS4 binding to Galphao, primary screen, biochemical, multiplexed bead flow cytometry; binding response (% of control), % at 10 µM; 220,000 tested, 0.33% active; actives lie on both sides; Guanine nucleotide-binding protein G(o) subunit alpha (Homo sapiens), P09471; in the data active = binding response below about 49% or above about 150%; inactive = in between;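 note: fluorescent Galphao activated with aluminum fluoride binding bead-coupled RGS4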
# RGS8-Gao reg: RGS8-Galphao binding modulators, primary screen, biochemical, multiplexed bead flow cytometry | actives lie on both sides | response (percent of control binding), % at 10 µM | 220,000 tested, 0.34% active; in the data active = response below about 60% or above about 140%; inactive = in between;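 note: Galphao activated as the GDP aluminium fluoride complex binding bead-coupled RGS8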
# RGS7-Gao: RGS7-Galphao binding modulators, primary screen, biochemical, multiplexed bead flow cytometry | Guanine nucleotide-binding protein G(o) subunit alpha (Homo sapiens), P09471 | actives lie on both sides | binding response (% of control), % at 10 µM | 220,000 tested, 0.35% active; in the data active = binding response below about 49% or above about 150%; inconclusive = no clear call, values can overlap the other calls; inactive = in between;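 note: fluorescent Galphao held in activated GDP-AlF4 state binding bead-coupled RGS7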
# RGS16-Gao HTS: modulators of RGS16 binding to Galphao, primary screen, biochemical, human proteins, multiplexed bead flow cytometry. bead-based flow cytometry RGS16-Galphao binding, fluorescence; actives lie on both sides. 220,000 tested, 0.38% active. binding response (% of control), % at 10 µM. AID 1441, 2008;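 note: Galphao activated by GDP with aluminum fluoride before binding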
# GSH bead fluor: compound fluorescence on glutathione beads, profiling panel, artefact control, biophysical, 488/530 nm, flow cytometry; GSH beads flow cytometry, compound fluorescence 488/530 nm; hits give high values; fluorescence (KMESF) at 10 µM; 190,000 tested, 0.25% active; AID 1776, 2009; in the data active = fluorescence above about 89;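 note: glutathione beads carrying GST-tagged Bcl family fusion proteins plus one bare bead set; values are compound well signal with DMSO vehicle wells as background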
# Avidin bead fluor: green autofluorescence of compounds with avidin beads – biophysical, 488/530 nm, flow cytometry, artefact control, profiling panel; compound fluorescence 488/530 nm; hits give high values; fluorescence (KMESF) at 10 µM; 220,000 tested, 0.38% active; AID 1775, 2009; in the data active = fluorescence above about 47
# RGS4-Gao HTS: modulators of RGS–Galpha-o binding, primary screen, biochemical, multiplexed beads, flow cytometry, RGS4/7/8/16/19. shares compounds with RGS16-Gao HTS. multiplexed bead flow cytometry. RGS4–Galpha-o binding response, % at 10 µM. 1,600 tested, 99% active;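 note: fluorescently labeled Galpha-o bound to GDP with aluminium fluoride binding biotinylated RGS beads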
# Biotin-avidin: disruption of biotin probe capture by avidin, counter-screen for RGS protein interaction modulators, biochemical, flow cytometry, bead-based. shares compounds with RGS16-Gao HTS. streptavidin beads, fluorescein-biotin binding. inhibition, % at 10 µM. 1,700 tested, under 10 active. AID 1783, 2009;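 active = inhibition above 50%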;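 note: median green fluorescence of gated singlet beads compared with DMSO control wells; 0% = DMSO wells and 100% = complete loss of bead fluorescence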
# RGS8-Gao single: RGS8-Galphao binding modulators, confirmation, biochemical, multiplexed bead flow cytometry, single concentration; shares compounds with RGS16-Gao HTS; bead-based flow cytometry RGS8-Galphao binding, fluorescence; actives lie on both sides; binding response (% of control), % at 10 µM; 1,700 tested, 3% active; AID 1836, 2009; in the data active = binding response below about 72% or above about 130%; inactive = in between;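 note: Galphao activated as GDP AlF4 complex before binding bead RGS8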
# RGS7-Gao single: RGS7-Galphao binding modulators, confirmation, biochemical, multiplexed bead flow cytometry, single concentration; shares compounds with RGS16-Gao HTS; bead-based flow cytometry RGS7-Galphao binding; actives lie on both sides; response (percent of control binding), % at 10 µM; 1,700 tested, 7.8% active; AID 1837, 2009; in the data active = response below about 75% or above about 130%; inactive = in between;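 note: fluorescent Galphao activated with GDP and aluminum fluoride binding bead-coupled RGS7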
# RGS16-Gao conf: modulators of RGS16-Galphao protein binding, confirmation, biochemical, single concentration, multiplexed bead flow cytometry | shares compounds with RGS16-Gao HTS | bead-based flow cytometry; actives lie on both sides | response (% of control binding), % at 10 µM | 1,700 tested, 4% active; in the data active = response below about 74% or above about 130%; inactive = in between;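 note: Galphao activated as the GDP aluminium fluoride complex binding bead-coupled RGS16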
# RGS4-Gao confirm: modulators of RGS4-Galphao protein binding, confirmation, biochemical, single concentration, multiplexed bead flow cytometry. shares compounds with RGS16-Gao HTS. actives lie on both sides. binding response (% of control), % at 10 µM. 1,700 tested, 4% active; in the data active = binding response below about 74% or above about 130%; inactive = in between
# RGS19-Gao single: regulators of RGS19-Galphao binding, confirmation, biochemical, single point, multiplexed bead flow cytometry. shares compounds with RGS16-Gao HTS. bead-based flow cytometry RGS19-Galphao binding; actives lie on both sides. response (percent of control binding), % at 10 µM. 1,700 tested, 5% active. AID 1841, 2009; in the data active = response below about 50% or above about 160%; inactive = in between;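 note: 100% = no compound control and 0% = blank background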
# Target sequence (P09471 whole entry, looked up): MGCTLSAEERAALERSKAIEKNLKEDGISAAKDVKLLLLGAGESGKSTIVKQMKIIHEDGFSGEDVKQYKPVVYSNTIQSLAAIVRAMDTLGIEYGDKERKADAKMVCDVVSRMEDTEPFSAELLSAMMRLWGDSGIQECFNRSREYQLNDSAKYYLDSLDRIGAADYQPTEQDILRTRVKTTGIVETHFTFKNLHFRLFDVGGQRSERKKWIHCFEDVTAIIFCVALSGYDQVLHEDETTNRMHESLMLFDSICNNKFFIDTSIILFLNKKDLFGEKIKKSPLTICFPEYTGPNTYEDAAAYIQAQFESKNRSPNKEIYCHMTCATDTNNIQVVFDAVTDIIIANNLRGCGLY
# Target sequence (P49795 whole entry, looked up): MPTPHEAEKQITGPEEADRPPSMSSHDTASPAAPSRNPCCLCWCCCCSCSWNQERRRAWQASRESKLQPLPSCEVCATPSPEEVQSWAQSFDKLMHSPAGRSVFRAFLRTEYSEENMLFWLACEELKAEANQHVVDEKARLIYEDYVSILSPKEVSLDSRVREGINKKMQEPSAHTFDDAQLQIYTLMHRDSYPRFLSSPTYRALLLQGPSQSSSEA
# Active calls of the source: *; ? = inconclusive; · = not tested or not shown; [ ] = remark or other dose. Hits are enriched below; roughly 1.2% of the tested compounds scored in any of these assays. Unless noted, the rule behind the calls is not given here.
SMILES,RGS4-Gao reg,RGS8-Gao reg,RGS7-Gao,RGS16-Gao HTS,GSH bead fluor,Avidin bead fluor,Biotin-avidin,RGS8-Gao single,RGS7-Gao single,RGS16-Gao conf,RGS4-Gao confirm,RGS19-Gao single,others
Cc1ccccc1-c1nnc(-c2cccs2)o1,102,102,102,99,14,10,·,·,·,·,·,·,
Cc1nc2ccc(NC(=O)N(C(C)C)C(C)C)cc2s1,98,108,169*[activator],124,12,82*,1,102,102,101,99,104,RGS4-Gao HTS=98*
Nc1ccc2oc3ccc(N)cc3c(=O)c2c1,5.6*,44*,-13*,54,8,0,3,104,104,106,110,106,
CCCCCCOc1ccc(N2C(=O)CC(N3CCN(CCN=CC4C(=O)CC(C)(C)CC4=O)CC3)C2=O)cc1 (centres undefined),121,97,158*[activator],103,14,85*,-2,99,97,98,98,94,RGS4-Gao HTS=121*
O=C(NCc1ccccn1)C(C(=O)c1cccc([N+](=O)[O-])c1)n1cc(Cl)ccc1=O (centres undefined),95,100,94,106,11,20,·,·,·,·,·,·,
CCCOc1ccc(C(=O)NCC(c2cccs2)N(C)C)cc1OC (centres undefined),103,103,104,100,9,17,·,·,·,·,·,·,
S=C(Nc1ccc2c(c1)OCCO2)Nc1ccc2c(c1)OCO2,90,97,93,99,27,9,·,·,·,·,·,·,
Cc1cc(Cl)ccc1N=c1ssnc1Cl,83,77,107,19*,7,8,-1,87,93,78,97,55,RGS4-Gao HTS=83*
O=C(CCl)Nc1ccc(N2CCCCCC2)cc1,100,103,103,105,25,10,·,·,·,·,·,·,
COC(=O)c1ccc(NC(=O)CN2CCN(c3ccccn3)CC2)cc1,101,101,105,101,27,10,·,·,·,·,·,·,
CCOC(=O)/C=C1\SCC(=O)N1CC(=O)Nc1ccc2c(c1)CCC2,104,103,99,103,26,11,·,·,·,·,·,·,
